Screens deposited in PubChem BioAssay by National Center for Advancing Translational Sciences (NCATS).
GLA inh pH 4.5 – qHTS Assay for Inhibitors of Human alpha-Galactosidase at pH 4.5. Alpha-galactosidase A (Homo sapiens), P06280. AID 1467, 2008. 230,000 tested, under 10 active. purified enzyme, 4-MU-alpha-Gal fluorescence, pH 4.5. activity change, negative = inhibition, % at 105 µM;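 note: 0% = full activity with enzyme and -100% = basal without enzyme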
HPGD block – qHTS Assay for Inhibitors of HPGD (15-Hydroxyprostaglandin Dehydrogenase) | purified HPGD, NADH fluorescence kinetic, PGE2 substrate | Potency, µM, for inactives: at the highest dose activity change, negative = inhibition, hits mostly inhibitors | 150,000 compounds, 4.3% hits | 15-hydroxyprostaglandin dehydrogenase [NAD(+)] (Homo sapiens), P15428; active = well fitted inhibition curve with a large enough effect, not every such curve was filed as active; inconclusive = small, poorly fitted or top-dose-only effect, or another doubt; inactive = no such curve, though single readings can be large or run the other way; note: potency is the fitted concentration of half-maximal effect
Target sequence (P15428 whole entry, looked up): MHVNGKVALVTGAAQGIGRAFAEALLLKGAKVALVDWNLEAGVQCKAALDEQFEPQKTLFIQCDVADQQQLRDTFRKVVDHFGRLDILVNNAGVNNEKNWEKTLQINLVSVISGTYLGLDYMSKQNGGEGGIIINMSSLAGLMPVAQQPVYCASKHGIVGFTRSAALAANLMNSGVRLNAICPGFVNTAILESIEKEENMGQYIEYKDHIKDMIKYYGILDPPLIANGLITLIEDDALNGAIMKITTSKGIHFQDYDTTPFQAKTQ
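NADH formation kinetics: reaction with 30 uM PGE2 and 1 mM NAD+ (final), 20 nM enzyme, Tris-HCl pH 8 with Tween 20, after 15 min compound preincubation at room temperature. Fluorescence change, last versus first of five reads.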
12-hLO inh – qHTS Assay for Inhibitors of 12-hLO (12-human lipoxygenase); purified 12-hLO, xylenol orange hydroperoxide absorbance; Potency, µM (titrated, usually from 57.1 µM), without a hit: top-dose activity change, negative = inhibition, actives largely listed as inhibitors; 150,000 compounds, 0.12% hits; note: potency is the fitted concentration of half-maximal effect; nearly all actives have a fitted effect of over 55% in size
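Purified human 12hLO (150 nM final) was preincubated with compounds for 15 min at room temperature in 25 mM Hepes pH 7.0, 0.01% Triton X-100, then reacted with 40 uM arachidonic acid for 30 min. Hydroperoxide was detected with ferrous iron/xylenol orange.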
ALDH1A1 inh – qHTS Assay for Inhibitors of Aldehyde Dehydrogenase 1 (ALDH1A1) | Purified ALDH1A1, NADH fluorescence, propionaldehyde substrate | Potency, µM (top dose mostly 75.3 µM), inactives show at the highest dose activity, negative = inhibition, most hits filed as inhibitors | 220,000 compounds, 7.3% hits | AID 1030, 2008; active = well fitted inhibition curve with a large enough effect, not every such curve was filed as active; inconclusive = small, poorly fitted or top-dose-only effect, or another doubt; inactive = no such curve, though single readings can be large or run the other way;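 note: potency is the fitted concentration of half-maximal effect; plate controls were no enzyme wells and a reference inhibitor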
Target sequence (P00352 whole entry, looked up): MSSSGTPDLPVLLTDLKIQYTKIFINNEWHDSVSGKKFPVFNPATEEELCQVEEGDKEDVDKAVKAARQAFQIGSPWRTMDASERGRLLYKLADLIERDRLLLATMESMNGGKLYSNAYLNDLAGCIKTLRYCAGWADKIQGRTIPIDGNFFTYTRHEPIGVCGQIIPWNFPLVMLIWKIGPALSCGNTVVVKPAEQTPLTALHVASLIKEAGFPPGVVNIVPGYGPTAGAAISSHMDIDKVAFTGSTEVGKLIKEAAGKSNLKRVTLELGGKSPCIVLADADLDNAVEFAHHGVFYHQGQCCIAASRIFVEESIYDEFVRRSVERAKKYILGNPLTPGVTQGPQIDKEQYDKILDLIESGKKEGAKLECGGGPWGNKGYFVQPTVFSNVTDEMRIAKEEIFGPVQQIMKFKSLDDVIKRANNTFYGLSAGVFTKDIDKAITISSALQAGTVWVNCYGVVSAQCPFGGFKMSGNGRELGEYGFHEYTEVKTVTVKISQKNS
PNC assembly inh – High Content Assay for Compounds that inhibit the Assembly of the Perinucleolar Compartment; AID 2417, 2010; 140,000 compounds, 3.1% hits; activity change (PNC), negative = inhibition, % at 10 µM; PC3M PTB-GFP, PNC prevalence imaging, 16 h; active compounds read low;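 active = readout at or below -70, meaning at least 70% loss of cells showing the perinucleolar compartment, a nuclear body marking cancer cells; inconclusive = readout between -30 and a set limit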;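 note: plate controls were DMSO wells for no effect and camptothecin positive control wells for full effect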
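Read-out is percentage of cells bearing a perinucleolar compartment, from automated 20x imaging of fixed, Hoechst-stained PC3M PTB-GFP cells. Cells were seeded 4 h, then exposed 16 h to compound (23 nl of library stock) in duplicate plates.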
aGal spleen mod – qHTS Assay for Inhibitors and Activators of Human alpha-Galactosidase From Spleen Homogenate. Alpha-galactosidase A (Homo sapiens), P06280. human spleen homogenate, 4MU-alpha-Gal fluorescence, 40 min. Potency, µM (series often up to 80 µM), without a hit: top-dose activity change, negative = inhibition, hits mostly inhibitors. 240,000 compounds, 0.008% hits. AID 2107, 2009;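 note: potency is the fitted concentration of half-maximal effect; 0% = enzyme with vehicle and -100% = no enzyme basal signal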
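Fluorogenic readout (Ex 365/Em 440 nm) of 4-methylumbelliferone released from 1 mM 4-MU-alpha-galactoside by spleen homogenate, 40 min at 37C, pH 5.0. Data normalized to no-enzyme and enzyme controls; Hill-equation AC50 from compound titrations.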
Starred values were filed as active, the others as inactive; ? = inconclusive; / = no result given; [ ] = dose if it differs, or a comment. The list is not random: actives were taken first. Their share in the collection is about 10%. Unless noted, calls come from the whole dose curve; as a rule, active = well fitted curve in the direction sought with a large enough effect; inconclusive = small, poorly fitted or top-dose-only effect, or another doubt; inactive = no such curve, though single readings can be large; an effect the other way counts as inactive or inconclusive. Unless noted, % is set by controls: 0 for no effect and ±100 for the full control effect.

SMILES	GLA inh pH 4.5	HPGD block	12-hLO inh	ALDH1A1 inh	PNC assembly inh	aGal spleen mod
CC(C)(C)c1ccc(O)c(CN(Cc2cc(C(C)(C)C)ccc2O)c2ccccc2)c1	/	-9.6%	3.0%[11.4 µM]	8.1%[13.5 µM]	/	/
CC(=O)N1CCN(c2ccc([N+](=O)[O-])c(-n3nc(C)cc3C)c2)CC1	-5.5	-2.5%	-6.2%	-1.6%	20.0	1.5%
CCOCCCNC(=O)c1ccccc1SCC	9.0	?	-4.0%	-4.7%	9.8	10.5%
N#Cc1c(NC(=O)CSc2nnnn2C2CCCCC2)sc2c1CCCC2	5.7	/	1.4%	?	50.3	6.2%
CC1CCCN(CCC(=O)c2ccc(Br)cc2)C1 (stereo not drawn)	2.6	3.98µM*	-0.8%	0.126µM*	-4.2	-2.8%
O=c1[nH]c(=S)[nH]nc1Cc1ccccc1	3.7	28.2µM*	-1.7%	?	21.1	6.4%
O=C(/C=C/c1ccncc1)c1ccc2c(c1)OCCO2	-13.5	/	/	0.891µM*	/	-6.4%
O=C(C[C@@H](C(=O)O)N1CCOCC1)c1ccccc1	/	-2.9%	-0.3%[11.4 µM]	5.9%[13.5 µM]	/	/
Cc1cc(O)ccc1Nc1nc2ccccc2nc1Nc1ccc(O)cc1C	-6.7	-16.4%	-25.8%	22.4µM*	31.8	-9.8%
Cc1nn(-c2ccccc2)c(C)c1/C=C/C(=O)OCC(=O)Nc1ncc(C(F)(F)F)cc1Cl	0.6	?	-0.6%	?	-113.4*	-2.1%
CS(=O)(=O)CCSc1ncccc1C(=O)NCc1cccs1	-2.3	/	/	16.4%	/	-1.8%
C=CCOC(=O)NC(c1ccc(F)c(F)c1)C(C(=O)CCl)C(=O)OC (stereo not drawn)	2.2	-22.2%	/	10µM*	/	6.4%
O=[N+]([O-])c1cc(-c2ccc(C(=S)N3CCOCC3)o2)ccc1Cl	-8.1	/	/	3.98µM*	/	-4.2%
CN(C)c1ccc(NC(=O)COC(=O)CCC(=O)c2ccc(F)cc2)cc1	0.2	-21.4%	-2.1%	10µM*	47.9	4.2%
O=C(NC(=S)N1CCN(c2ccc([N+](=O)[O-])cc2)CC1)c1ccc(F)cc1	2.2	-26.5%	-6.3%	7.08µM*	?	0.2%
COc1ccc(N2C(=O)CC(N3CCCCC3)C2=O)cc1 (stereo not drawn)	4.2	/	/	17.8µM*	/	-11.2%
O=C1NC(=Nc2ccccc2)S/C1=C/c1cccnc1	0.3	/	/	0.2%	/	-5.9%
CCc1[nH]c(=O)[nH]c1C(C)S(=O)(=O)c1ccc(C)cc1 (stereo not drawn)	11.2	/	/	31.6µM*	/	-0.9%
CN(C)CCNC(=O)c1ccc(Cl)s1	0.9	-11.5%	4.2%	8.9%	?	3.9%
COc1ccc(CCNC(=O)c2ccc(CSc3ccccc3)o2)cc1	-13.5	/	/	3.55µM*	/	-3.0%
CSc1ccc2c(c1)N(CCC1CCCCN1C)c1ccccc1S2 (stereo not drawn)	0.1	-3.2%	-1.4%	0.8%	-114.6*	-2.5%
Cc1cc(C)c2nc(N3CCC(C(=O)NCCCN4CC(C)CC(C)C4)CC3)sc2c1 (stereo not drawn)	-6.6	/	/	3.4%	/	-5.3%
CC1(C)Cn2c(nnc2-c2cccc(O)c2)S1	4.3	15.8µM*	-5.9%	?	38.7	9.1%
O=[N+]([O-])c1cccc(-c2ccc(C(=S)N3CCOCC3)o2)c1	11.2	/	/	3.2%	/	-4.5%
Cc1nc2nc(Cc3ccccc3)nn2c(C)c1Cl	-4.7	-16.6%	1.3%	14.1µM*	2.6	-18.0%
SMILES	GLA inh pH 4.5	HPGD block	12-hLO inh	ALDH1A1 inh	PNC assembly inh	aGal spleen mod
Cc1ccc(NC(=S)NCc2ccc3c(c2)cc(C)n3C)c(C)c1	-9.8	/	/	?	/	-6.3%
Oc1ccccc1N1CCN(C(=S)NCCc2ccccc2)CC1	2.6	-3.2%	-6.4%	-9.8%	-8.8	-12.2%
O=C(O)c1ncsc1-c1ccccc1	-16.5	/	/	/	/	-4.0%
Cn1c(SCC(=O)c2cc3ccccc3o2)nnc1-c1ccccc1	-1.0	?	-15.2%	28.2µM*	-11.1	-4.7%
Cc1nc(CC(=O)c2ccc(O)cc2O)cs1	5.1	-18.0%	-12.1%	-2.3%	?	2.8%
C/C(=N\Nc1nnc(-c2ccccc2)c(-c2ccccc2)n1)c1cccc([N+](=O)[O-])c1	/	6.31µM*	-16.7%	?	5.8	-11.3%
C=CC1=C2C=C(C3CC3)N(C3CCCC3)C=C2C(=O)C(C)(OC(=O)c2ccco2)C1=O (stereo not drawn)	8.7	-1.3%	-3.5%[11.4 µM]	7.8%[13.5 µM]	/	-0.3%[17.5 µM]
COc1ccc(S(=O)(=O)NCc2ccco2)cc1-c1nnc2c3ccccc3c(C)nn12	-2.2	5.01µM*	2.6%	-16.9%	14.7	-18.7%
O=C(O)CCC(=O)NCc1ccc(F)cc1	3.0	-0.5%	2.3%	5.9%	17.5	2.0%
CCN1C(=O)/C(=C2\SC(=S)N(NC(=O)c3ccccc3O)C2=O)c2ccccc21	-7.9	/	/	/	/	6.7%
O=C(NCCN1CCCC1)c1ccc(Cn2c(=S)[nH]c3ccc(Br)cc3c2=O)cc1	-1.8	/	/	-10.0%	/	7.4%
Cc1ccc(NC(=O)CSc2nnc(Cc3cccn3C)n2-c2ccc(F)cc2)cc1	7.0	-9.1%	-1.2%	?	1.1	4.2%
CCOc1cc(/C=N/NC(=O)C(=O)Nc2cc(Cl)ccc2C)ccc1O	-1.1	/	/	10.0%	/	0.9%
O=C(N/N=C/C=C/c1ccc([N+](=O)[O-])cc1)C1COc2ccccc2O1 (stereo not drawn)	-27.9	-24.9%	1.1%	25.1µM*	8.0	-4.7%
O=C(NC(=S)Nc1cc(Cl)ccc1N1CCOCC1)c1ccc(-c2cccc(Cl)c2)o1	-3.2	-6.9%	1.1%	0.5%	?	-3.2%
N#CC1=C(N)SC2(CCCCC2)SC1c1ccccc1 (stereo not drawn)	6.3	?	-24.4%	25.1µM*	133.8	-12.1%
CCOC(=O)C1=C(c2ccccc2)NC(SCC(=O)Nc2ccccc2C)=C(C#N)C1c1ccco1 (stereo not drawn)	-20.7	?	-8.2%	14.1µM*	?	-4.3%
CC1(C)O[C@H]2[C@@H](c3[nH]nc4c(=O)[nH]c(=O)[nH]c34)OC[C@H]2O1	/	-8.0%	-3.8%[11.4 µM]	-6.7%[13.5 µM]	/	/
COc1ccc(CCNC(=O)CC2SC(=NCc3ccccc3OC)NC2=O)cc1 (stereo not drawn)	13.5	/	/	?	/	7.1%
CCOC(=O)N/N=C/c1c(C)nn(-c2cccc(C(F)(F)F)c2)c1Cl	6.7	-18.6%	-0.9%	16.2%	-83.1*	5.6%
COc1cc(S(=O)(=O)N(Cc2cccnc2)Cc2ccco2)ccc1-n1cnnn1	-2.4	-4.0%	-4.6%	?	39.3	9.2%
